MsrA act – bovine MsrA enzyme activators, primary screen, biochemical, absorbance, HTS. Methionine sulfoxide reductase A (Bos taurus). purified bovine MsrA, absorbance read-out. activation, % at 10.6 µM. actives 0.3% (n = 360,000); in the data active = activation above about 7.5%
MsrA inhibitor – bovine MsrA enzyme inhibitors, primary screen, biochemical, absorbance, HTS | Methionine sulfoxide reductase A (Bos taurus) | purified bovine MsrA, absorbance read-out | inhibition, % at 15.5 µM | actives 0.75% (n = 360,000)
HTR2A ag – mouse Htr2a agonists via beta-arrestin recruitment, primary screen, cell-based, luminescence. actives 0.66% (n = 360,000). CHO-K1 mHTR2A beta-arrestin complementation; percent of 30 µM serotonin response. activation, % at 7.6 µM;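 active = activation above a run cutoff, the mean activation of all tested compounds plus 3 SD, cut at about 14% in these data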
GC-A act – GC-A stimulated cGMP production enhancers – HEK293 GC-A cells, cGMP TR-FRET, EC30 ANP, primary screen; activation, % at 10 µM; AID 1671463, 2021; 0% at EC30 ANP, 100% saturating ANP; actives 0.14% (n = 370,000); in the data active = activation above about 40%
GC-B act – human GC-B receptor activators, primary screen, HEK293 GC-B cells, cGMP TR-FRET, EC30 CNP; 0% at EC30 CNP, 100% saturating CNP; activation, % at 10 µM; actives 0.11% (n = 370,000); AID 1920062, 2024;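 active = activation at 10 µM reaching about 35% in either raw or pattern-adjusted values, limit read from the data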
MsrA conf – bovine MsrA inhibitors, retest, confirmation, biochemical, absorbance, HTS; shares compounds with MsrA inhibitor; purified bovine MsrA, absorbance read-out; inhibition, % at 15.5 µM; actives 41% (n = 2,300); AID 651822, 2012;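 also: coupled to thioredoxin reductase with NADPH and selenocystamine and DMSO as substrate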
Large screens that a line does not name were inactive (follow-up assays come after a bar, where shown). Hits are enriched below; roughly 1.8% of the tested compounds scored in any of these assays. Rule as the data show it, unless noted: active = inhibition above about 4.5%; inactive = the rest.

CCn1c(=O)c2c(nc3n2CCS3)n(C)c1=O	none
CCC(C)/C(C)=N/Nc1ccc(S(N)(=O)=O)cc1[N+](=O)[O-] (stereo not given)	MsrA inhibitor 7.7 | MsrA conf inactive
O=C(NCC(c1ccco1)N1CCCCC1)c1ccc([N+](=O)[O-])s1 (stereo not given)	MsrA inhibitor 6.0 | MsrA conf inactive
O=C(c1cnc2sccn2c1=O)N1CCc2ccccc2C1	MsrA inhibitor 4.8 | MsrA conf inactive
O=C(N/N=C/c1cccs1)c1cccc2cc[nH]c12	MsrA inhibitor 5.2 | MsrA conf inactive
CC(C)n1cc(/C=N/Nc2ccc(C(=O)O)cc2)c2ccccc21	MsrA inhibitor 5.5 | MsrA conf inactive
COc1cccc(NC(=O)C2CCCN2C(=O)NCc2ccccc2OC)c1 (stereo not given)	none (no result: MsrA act, MsrA inhibitor, HTR2A ag)
O=C(O)CCCNC(=O)/C(=C\C=C\c1ccccc1)NC(=O)c1ccccc1Cl	MsrA inhibitor 5.8 | MsrA conf inactive
CCS(=O)(=O)c1nn2c(N)c(/C=C3/C=CC(=O)C(OC)=C3)c(=O)nc2s1	MsrA inhibitor 4.7 | MsrA conf inactive
Cc1nc(N2CCOCC2)sc1C=O	MsrA inhibitor 6.6 | MsrA conf inactive
O=C(Nc1ccccc1)N1CCN(Cc2ccc(Cl)cc2)CC1	none
CC(/C=N/NC(=O)c1nnn(-c2nonc2N)c1CN(C)C)=C\c1ccco1	MsrA inhibitor 6.2 | MsrA conf 7.3
COc1ccc(/C=C2\SC(=O)N(CC(=O)NN3CCN(C)CC3)C2=O)cc1OC	MsrA inhibitor 4.9 | MsrA conf inactive
COc1ccc(NC(=O)CSc2nnc(-c3n[nH]c4c3CCC4)n2N)cc1	none (no result: MsrA act, MsrA inhibitor, HTR2A ag)
O=C(CCN1N=C(c2ccccc2)CCC1=O)NC1CCCCC1	none
CCOC(=O)C1(C)CCN1C(=O)COc1ccccc1 (stereo not given)	none
c1ccc(-n2cc(CNCCc3cscn3)c(-c3ccc4c(c3)OCO4)n2)cc1	MsrA inhibitor 6.3 | MsrA conf inactive
COc1ccccc1/C=C/C1=NC(=C\C=C/c2ccccc2)/C(=O)O1	MsrA inhibitor 6.4 | MsrA conf inactive
CCCCCC(=O)N/N=C/c1cc(Br)c(O)c(OC)c1	MsrA inhibitor 5.5 | MsrA conf inactive
C=CCN(C(=O)[C@@H](C)[C@@H](O)c1ccc(Cl)cc1)c1ccccc1	none (no result: MsrA act, MsrA inhibitor, HTR2A ag)
COC(=O)[C@]12CCCCC=C1N(Cc1ccc(OC)cc1)C(=O)[C@@H]2CC(=O)N1CCSCC1	none (no result: MsrA act, MsrA inhibitor, HTR2A ag)
O=C(O)c1ccc(/C=N/NC(=O)c2ccc(NS(=O)(=O)c3cccs3)cc2)cc1	MsrA inhibitor 5.5 | MsrA conf 5.5
C[C@H](O)[C@@H]1CN2CCc3c([nH]c4c(-c5ccccc5)cccc34)[C@@H]2C[C@@H]1N(C)C(=O)c1ccco1	none (no result: MsrA act, MsrA inhibitor, HTR2A ag)
Nc1nc(N2CCN(C(c3ccccc3)c3ccccc3)CC2)n[nH]1	none
O=C(NCc1ccccc1)c1cccc(S(=O)(=O)N2CCOCC2)c1	none
c1ccc2c3c([nH]c2c1)CCNC3	none
CN(C)c1ccc(/C=C/C=N/Nc2nc(N3CCOCC3)nc(N3CCOCC3)n2)cc1	MsrA inhibitor 6.0 | MsrA conf inactive
CCOc1ccc(-n2c(Cc3cc(=O)[nH]c(=O)[nH]3)nnc2SC(C)C(=O)OC)cc1 (stereo not given)	none
Cc1ccc(/C=C/C(=O)Nc2nnc(C)s2)o1	MsrA inhibitor 7.6 | MsrA conf 5.3
CC(C)OC(=O)CNc1n[nH]c(=S)[nH]c1=O	none
COC(=O)[C@]12C[C@H](CC(=O)NCc3cccc(C(F)(F)F)c3)C(=O)N(Cc3cccc4ccccc34)C1=C[C@H](C(C)C)O[C@@H]2C1CC1	none (no result: MsrA act, MsrA inhibitor, HTR2A ag)
O=C1N/C(=C\c2ccc(O)cc2)C(O)=C1C=NCc1ccccc1	MsrA inhibitor 4.9 | MsrA conf inactive
